# PubChem BioAssay (NCATS)
# Results filed as inconclusive are left out. A call without a number means that no potency is given here. Activity calls are given as the source filed them. Calls follow the shape of the dose curve; as a rule, active = well fitted cell-killing curve with a large enough effect; inconclusive = small, poorly fitted or top-dose-only effect; inactive = flat fitted curve, though single readings scatter.
# Test: qHTS assay to identify small molecule inhibitors of chordoma cells - UCH-2 (AID 1259356)
# Settings: UCH-2 chordoma viability, CellTiter-Glo ATP luminescence, 48 h; series mostly up to 46.1 µM
# Potency is read from the fitted curve at half-maximal effect.
row,Structure (SMILES),Potency
1,C[C@@H]1C/C=C/C=C/C=C/C=C/[C@H](O[C@@H]2O[C@H](C)[C@@H](O)[C@H](N)[C@@H]2O)C[C@@H]2O[C@](O)(C[C@@H](O)C[C@H]3O[C@@H]3/C=C/C(=O)O1)C[C@H](O)[C@H]2C(=O)O,inactive
2,C[Se]CC[C@H](N)C(=O)O,inactive
3,CCOc1ccc(S(=O)(=O)O)c2cccnc12,inactive
4,CCN1\C(=C/C=C/C=C/c2sc3ccccc3[n+]2CC)Sc2ccccc21,18.3 µM (active)
5,Cc1cc(-c2ccc(N=Nc3ccc4c(S(=O)(=O)O)cc(S(=O)(=O)O)c(N)c4c3O)c(C)c2)ccc1N=Nc1ccc2c(S(=O)(=O)O)cc(S(=O)(=O)O)c(N)c2c1O,inactive
6,CSc1nc2cc(Oc3cccc(Cl)c3Cl)c(Cl)cc2[nH]1,inactive
7,O=C(CCCN1CCC(C(=O)c2ccc(F)cc2)CC1)c1ccc(F)cc1,inactive
8,c1ccc(-n2cnnn2)cc1,inactive
9,CCCCCCCCCCCCCCCCOCCOCCOCCOCCOCCOCCOCCOCCOCCOCCOCCOCCOCCOCCOCCOCCOCCOCCOCCOCCO,inactive
10,CN[C@@H]1[C@@H](O)[C@@H](O[C@@H]2[C@@H](O)[C@H](OC3OC(CN)=CCC3N)[C@@H](N)C[C@H]2N)OC[C@]1(C)O (stereo partly drawn),inactive
11,NCC[C@H](O)C(=O)N[C@@H]1C[C@H](N)[C@@H](O[C@H]2O[C@H](CN)CC[C@H]2N)[C@H](O)[C@H]1O[C@H]1O[C@H](CO)[C@@H](O)[C@H](N)[C@H]1O,inactive
12,CCCCC[C@H](O)/C=C/[C@H]1[C@H](O)CC(=O)[C@@H]1CCCCCCC(=O)O,inactive
13,O=C(O)/C=C/C(=O)Nc1ccc(S(=O)(=O)Nc2nccs2)cc1,inactive
